# According to PubChem BioAssay (Tox21):
# Where “and” joins values, the source holds several entries; their conditions need not be identical. Identical values can stand only once. Records with an inconclusive call do not appear. A call without a number means that no potency is given here. Where a structure was tested more than once in an assay, its records may differ in their call. Calls of active or inactive are those of the source. Unless noted, calls come from the whole dose curve; as a rule, active = well fitted curve in the direction sought with a large enough effect in the repeat runs; inconclusive = weak or mixed curves; inactive = no such curve, though single readings can be large; an effect the other way counts as inactive or inconclusive.
# Key:
# [1] = qHTS assay to identify small molecule antagonists of the estrogen related receptor (ERR) signaling pathway from Tox21 library - cell viability counter screen (AID 1224834); note: nearly all actives have a fitted effect of over 30% in size; note: potency is the fitted concentration of half-maximal effect
# How it was run: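 Multiplexed viability counter screen in ERR cells: 17.5 h compound exposure at 37 C, CellTiter-Fluor added, 30 min at 37 C/5% CO2, fluorescence read.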
# [2] = molecular target: Luciferin 4-monooxygenase (Photinus pyralis) (UniProt P08659); assay: qHTS assay to identify small molecule inhibitors of firefly luciferase (AID 1224835); note: nearly all actives have a fitted effect of over 25% in size; note: potency is the fitted concentration of half-maximal effect
# How it was run: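 Inhibition of purified Photinus luciferase is measured by luminescence. Substrate levels (D-luciferin, ATP) sit at their KM values. Each compound is tested in a concentration series.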
# [3] = qHTS assay to identify small molecule agonists of the constitutive androstane receptor (CAR) signaling pathway - cell viability counter screen (AID 1224836); note: nearly all actives have a fitted effect of over 45% in size
# How it was run: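 23 h treatment, 37 C, 5% CO2. Cell line: HepG2 stably expressing hCAR with a CYP2B6-2.2kb construct. Co-treatment: PK11195, 0.75 uM final. Read-out: CellTiter-Fluor fluorescence intensity.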
# [4] = qHTS assay to identify small molecule antagonists of the constitutive androstane receptor (CAR) signaling pathway - cell viability counter screen (AID 1224837); note: nearly all actives have a fitted effect of over 45% in size
# How it was run: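 Read-out: CellTiter-Fluor fluorescence after 23 hr at 37 C/5% CO2. Cells: HepG2 double-stable for hCAR and CYP2B6-2.2kb. Compounds tested at 15 concentrations in the presence of CITCO, final concentration 50 nM.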
# [5] = molecular target: Nuclear receptor subfamily 1 group I member 3 (Homo sapiens) (UniProt Q14994); assay: qHTS assay to identify small molecule antagonists of the constitutive androstane receptor (CAR) signaling pathway (AID 1224838);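 note: HepG2 cells stably expressing hCAR with CYP2B6 luciferase reporter stimulated by CITCO; nearly all actives have a fitted effect of over 40% in size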; note: potency is the fitted concentration of half-maximal effect
# How it was run: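 Read-out: ONE-Glo luciferase luminescence after 30 min at room temperature. HepG2-CYP2B6-hCAR double-stable cells, compounds in 15-point titration plus 50 nM CITCO final, 24 h at 37 C/5% CO2.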
# [6] = molecular target: Nuclear receptor subfamily 1 group I member 3 (Homo sapiens) (UniProt Q14994); assay: qHTS assay to identify small molecule agonists of the constitutive androstane receptor (CAR) signaling pathway (AID 1224839); note: nearly all actives have a fitted effect of over 15% in size; note: potency is the fitted concentration of half-maximal effect;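 for activation: HepG2 cells stably carrying human CAR and a CYP2B6 luciferase reporter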
# How it was run: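 Compounds tested at 15 concentrations on HepG2 cells stably harbouring hCAR and CYP2B6-2.2kb reporter constructs, co-treated with PK11195 (0.75 uM final), 24 h at 37 C; luminescent reporter signal quantified.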
# [7] = qHTS assay to identify small molecule antagonists of the estrogen related receptor signaling pathway with the pleiotropic PPARgamma coactivator (PGC) from Tox21 10K library - cell viability counter screen (AID 1224840; active = well fitted cell-killing curve with a large enough effect in the repeat runs, not every such curve was filed as active; note: nearly all actives have a fitted effect of over 40% in size)
# How it was run: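 Fluorescence read-out of CellTiter-Fluor viability reagent, added after cells had been exposed to compound in DMSO for 17.5 h at 37 C; 30 min development at 37 C/5% CO2. Cells: PGC/ERR line, 2,000/well.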
# [8] = molecular target: Thyrotropin receptor (Homo sapiens) (UniProt P16473); assay: qHTS assay to identify small molecule agonists of the thyroid stimulating hormone receptor (TSHR) signaling pathway (AID 1224843; calls by dose curve; note: nearly all actives have a fitted effect of over 45% in size; note: potency is the fitted concentration of half-maximal effect)
# How it was run: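 Agonist activity read as cAMP rise via d2/cryptate HTRF competition, 1 h room-temperature detection, in HEK293 cells expressing TSHR. Fifteen-point titrations, each run in triplicate, with a 30 min room-temperature incubation beforehand.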
# [9] = qHTS assay to identify small molecule agonists of the hypoxia (HIF-1) signaling pathway - cell viability counter screen (AID 1224844; calls by dose curve; note: nearly all actives have a fitted effect of over 50% in size; note: potency is the fitted concentration of half-maximal effect)
# How it was run: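 CellTiter-Glo luminescence read-out, 30 min RT, taken in the same wells as the beta-lactamase HRE reporter assay; HRE-bla ME-180 cells, 0.5% dialyzed FBS, 17 hr compound treatment at 37C, 5% CO2.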
# [10] = qHTS assay to identify small molecule agonists of H2AX (AID 1224845; active = well fitted activation curve with a large enough effect in the signal ratio in the repeat runs, not every such curve was filed as active; the % refers to the signal ratio)
# How it was run: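 Phospho-H2AX Ser139 measured by HTRF (ex 320 nm; em 665 and 620 nm) after 24 hr antibody incubation. Compounds, 15 concentrations, 0.76% DMSO, were applied to CHO-K1 cells for 3hr at 37C before lysis.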
# [11] = qHTS assay to identify small molecule agonists of the hypoxia (HIF-1) signaling pathway (AID 1224846; active = well fitted activation curve with a large enough effect in the signal ratio in the repeat runs, not every such curve was filed as active; the % refers to the signal ratio)
# How it was run: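 Beta-lactamase FRET read-out (CCF4-AM substrate) from ME-180 cells carrying an HRE-driven bla reporter, after 17 hrs compound exposure at 37C/5% CO2. Cells were seeded at 2,000 per well in 0.5% dialyzed FBS medium and preincubated 5 hrs.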
# [12] = qHTS assay to identify small molecule agonists of H2AX - cell viability counter screen (AID 1224847; calls by dose curve; note: nearly all actives have a fitted effect of over 30% in size; note: potency is the fitted concentration of half-maximal effect)
# How it was run: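 Compounds tested at 15 concentrations were incubated 3 hr at 37C with wild-type CHO-K1 cells; cellular ATP-based luminescence (CellTiter-Glo) indicated viability.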
# [13] = qHTS RealTime-Glo MT Cell Viability Assay in HepG2 cells - 24 hour (AID 1224867); note: nearly all actives have a fitted effect of over 50% in size
# How it was run: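 Tox21 10K library screened in qHTS format on HepG2 cells carrying RealTime-Glo reagents. Compounds were added after a 5 h preincubation, and the luminescent signal from continuous culture was measured repeatedly during 40 h treatment.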
# [14] = qHTS RealTime-Glo MT Cell Viability Assay in HEK293 cells - 32 hour (AID 1224868); note: nearly all actives have a fitted effect of over 50% in size; note: potency is the fitted concentration of half-maximal effect
# How it was run: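 Luminescence generated by NanoLuc from substrate produced by living HEK293 cells served as the viability signal. Each value reflects the reading at its stated time point during continuous 40 h compound exposure at 37 C.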
# [15] = A CellTox Green Cytotoxicity Assay to monitor cytotoxicity in HEK293 cells - 0 hour (AID 1224869); note: nearly all actives have a fitted effect of over 50% in size
# How it was run: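 Read-out: fluorescence of a cell-impermeant cyanine dye staining DNA of dead cells, proportional to cytotoxicity. HEK293, 600 cells/well with reagent, compound (23 nL DMSO) added after 5 h; reads at 0, 8, 16, 24, 32, 40 h.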
# [16] = qHTS assay to identify small molecule antagonists of the estrogen related receptor signaling pathway with the pleiotropic PPARgamma coactivator (PGC) from Tox21 10K library (AID 1224841; call rule not given here)
# How it was run: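 Luminescence read-out (One-Glo luciferase reagent, 30 min at room temperature) from PGC/ERR cells exposed to DMSO-dissolved test compounds for 18 h at 37 C; cells, 2,000 per well, had been preincubated 6 h before compound transfer.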
# [17] = qHTS assay to identify small molecule agonists of the estrogen related receptor signaling pathway with the pleiotropic PPARgamma coactivator (PGC) from Tox21 10K library (AID 1224842); note: nearly all actives have a fitted effect of over 15% in size
# How it was run: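 Luminescence from One-Glo (30 min, room temperature) measured after PGC/ERR cells had 18 h at 37 C with pinned compound (23 nL in DMSO). Cells had been seeded at 2,000 per well and pre-incubated 6 h.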
# [18] = qHTS assay to identify small molecule antagonists of the estrogen related receptor (ERR) signaling pathway from Tox21 library (AID 1224848); note: nearly all actives have a fitted effect of over 50% in size
# How it was run: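 Luciferase luminescence (ONE-Glo, 30 min room temperature) was the read-out. Cells of the NTP-supplied ERR line, 2,000 per well, were given 6 h at 37 C before compound addition in DMSO and 18 h exposure at 37 C.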
# [19] = qHTS assay to identify small molecule agonists of the estrogen related receptor (ERR) signaling pathway from Tox21 library (AID 1224849; calls by dose curve; note: nearly all actives have a fitted effect of over 15% in size); conditions: ERR reporter cell line, ONE-Glo luciferase, 18 h; at 92.4 µM (top of the series)
# How it was run: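 Luminescence readout (ONE-Glo, 30 min RT) after 18 h compound exposure at 37 C of NTP-supplied ERR reporter cells; cells were plated 6 h before compound addition by pin tool.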
# Luciferin 4-monooxygenase (Photinus pyralis), sequence (P08659 whole entry, looked up): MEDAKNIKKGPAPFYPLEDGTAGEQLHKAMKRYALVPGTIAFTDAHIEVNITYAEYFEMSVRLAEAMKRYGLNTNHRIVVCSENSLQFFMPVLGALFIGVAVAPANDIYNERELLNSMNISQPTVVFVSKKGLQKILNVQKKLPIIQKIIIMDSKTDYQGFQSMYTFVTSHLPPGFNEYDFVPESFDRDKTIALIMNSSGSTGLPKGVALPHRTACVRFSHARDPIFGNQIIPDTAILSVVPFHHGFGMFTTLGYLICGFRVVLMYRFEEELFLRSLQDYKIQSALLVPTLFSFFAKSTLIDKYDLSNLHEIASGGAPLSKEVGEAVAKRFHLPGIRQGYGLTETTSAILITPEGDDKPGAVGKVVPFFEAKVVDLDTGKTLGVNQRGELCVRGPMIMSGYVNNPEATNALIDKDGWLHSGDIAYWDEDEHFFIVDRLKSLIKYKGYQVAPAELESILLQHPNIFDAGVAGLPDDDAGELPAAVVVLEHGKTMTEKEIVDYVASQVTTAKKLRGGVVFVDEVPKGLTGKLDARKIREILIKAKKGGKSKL
# Thyrotropin receptor (Homo sapiens), sequence (P16473 whole entry, looked up): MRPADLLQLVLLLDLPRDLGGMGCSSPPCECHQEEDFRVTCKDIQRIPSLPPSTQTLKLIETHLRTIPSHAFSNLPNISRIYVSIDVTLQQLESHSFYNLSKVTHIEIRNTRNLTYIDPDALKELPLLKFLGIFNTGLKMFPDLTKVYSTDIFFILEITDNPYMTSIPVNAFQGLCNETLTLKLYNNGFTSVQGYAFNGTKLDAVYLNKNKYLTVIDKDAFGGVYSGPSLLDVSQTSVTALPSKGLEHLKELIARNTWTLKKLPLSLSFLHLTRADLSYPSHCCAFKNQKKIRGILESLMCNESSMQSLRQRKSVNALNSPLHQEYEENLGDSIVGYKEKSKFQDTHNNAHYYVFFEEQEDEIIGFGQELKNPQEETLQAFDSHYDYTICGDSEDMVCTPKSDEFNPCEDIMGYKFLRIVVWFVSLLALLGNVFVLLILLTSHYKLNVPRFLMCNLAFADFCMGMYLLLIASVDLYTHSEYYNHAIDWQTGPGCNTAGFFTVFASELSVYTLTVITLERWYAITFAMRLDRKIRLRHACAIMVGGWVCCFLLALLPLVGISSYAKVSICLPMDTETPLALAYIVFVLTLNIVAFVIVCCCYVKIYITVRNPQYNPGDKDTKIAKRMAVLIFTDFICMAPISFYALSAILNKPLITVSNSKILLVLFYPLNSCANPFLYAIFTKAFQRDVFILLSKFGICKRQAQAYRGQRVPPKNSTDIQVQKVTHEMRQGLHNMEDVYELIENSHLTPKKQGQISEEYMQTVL
# Nuclear receptor subfamily 1 group I member 3 (Homo sapiens), sequence (Q14994 whole entry, looked up): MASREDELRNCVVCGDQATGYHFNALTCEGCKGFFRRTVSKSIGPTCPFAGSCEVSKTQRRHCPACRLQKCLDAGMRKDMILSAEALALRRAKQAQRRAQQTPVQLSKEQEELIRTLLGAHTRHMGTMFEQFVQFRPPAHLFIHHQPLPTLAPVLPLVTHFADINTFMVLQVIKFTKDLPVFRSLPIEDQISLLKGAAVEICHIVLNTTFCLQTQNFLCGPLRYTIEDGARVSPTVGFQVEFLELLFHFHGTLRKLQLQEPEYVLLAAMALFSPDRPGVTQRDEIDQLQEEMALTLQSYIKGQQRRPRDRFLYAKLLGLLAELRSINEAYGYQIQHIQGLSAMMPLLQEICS
SMILES,Potency [1],Potency [2],Potency [3],Potency [4],Potency [5],Potency [6],Potency [7],Potency [8],Potency [9],Potency [10],outcome [11],Potency [12],Potency [13],Potency [14],Potency [15],Potency [16],Potency [17],Potency [18],"activity change, positive = activation [19]"
O=P(O)(O)CCCl,inactive,inactive,inactive,inactive,inactive,inactive,inactive,inactive,inactive,inactive,inactive,inactive,inactive,inactive,inactive,–,–,–,–
C=CCN(CC=C)C(=O)C(Cl)Cl,inactive,inactive,inactive,inactive,inactive,inactive,inactive,inactive,inactive,inactive,inactive,inactive,inactive,–,inactive,–,–,–,–
COC(=O)c1sccc1S(=O)(=O)NC(=O)Nc1nc(C)nc(OC)n1,inactive,inactive,inactive,inactive,inactive,inactive,inactive,inactive,inactive,inactive,inactive,inactive,inactive,inactive,inactive,–,–,–,–
CCCCCCCCC(=O)NCc1ccc(O)c(OC)c1,inactive,inactive,inactive,inactive,inactive,inactive,inactive,inactive,inactive,inactive,–,inactive,inactive,inactive,inactive,–,–,–,–
CCOc1cc(C=O)ccc1O,inactive,inactive,inactive,inactive,inactive,inactive,inactive,inactive,inactive,inactive,inactive,inactive,inactive,inactive,inactive,–,–,–,–
CN(C)C(=O)Nc1ccc(Cl)cc1,inactive,inactive,inactive,inactive,inactive,inactive,inactive,inactive,inactive,inactive,inactive,inactive,inactive,inactive,inactive,–,–,–,–
CNC(=O)N(C)c1nnc(C(C)(C)C)s1,inactive,inactive,inactive,inactive,inactive,inactive,inactive,inactive,inactive,inactive,–,inactive,inactive,inactive,inactive,–,–,–,–
CC(C)N(C(=O)SCC(Cl)=C(Cl)Cl)C(C)C,inactive,inactive,inactive,inactive,inactive,inactive,inactive,30.2 µM (active) and 15.4 µM (active),inactive,inactive,inactive,inactive,inactive,–,inactive,–,–,–,–
Nc1ccc(-c2ccccc2)cc1,8.87 µM (active) and inactive,57.9 µM (active) and 63.3 µM (active),inactive,inactive,inactive,30.6 µM (active),inactive,inactive,28.3 µM (active) and inactive,inactive,inactive,inactive,inactive,7.98 µM (active) and inactive,inactive,–,–,–,–
CC(C)C(=O)OCC(C)(C)C(OC(=O)C(C)C)C(C)C (centres undefined),inactive,inactive,inactive,inactive,inactive,inactive,inactive,inactive,inactive,inactive,inactive,inactive,inactive,inactive,inactive,inactive,inactive,inactive,5% (inactive) and 0.884% (inactive)
COP(=O)(OC)OC,inactive,inactive,inactive,inactive,30.9 µM (active) and inactive,inactive,inactive,inactive,inactive,inactive,inactive,inactive,inactive,–,inactive,inactive,inactive,inactive,-30.8% (inactive) and 3.29% (inactive)
N#CCCCl,inactive,inactive,inactive,inactive,inactive,inactive,inactive,inactive,inactive,inactive,inactive,inactive,inactive,–,inactive,–,–,–,–
CCC(C)c1ccc(O)cc1 (centres undefined),inactive,71.6 µM (active),inactive,inactive,inactive,inactive,inactive,–,inactive,inactive,inactive,–,inactive,–,inactive,inactive,inactive,inactive,-5.15% (inactive) and 5.69% (inactive)
Nc1ccncc1,inactive,inactive,inactive,inactive,inactive,inactive,inactive,inactive,inactive,inactive,–,inactive,inactive,inactive,inactive,–,–,–,–
CC(C)(OOC(C)(C)c1ccccc1)c1ccccc1,inactive,inactive,inactive,inactive,inactive,24 µM (active) and 8.63 µM (active),inactive,inactive,inactive,–,inactive,99.3 µM (active),inactive,–,inactive,inactive,inactive,inactive,7.35% (inactive) and 4.9% (inactive)
